# From PubChem
# GPR151 activ – activators of human GPR151; Q8TDV0; AID 1508602; activation, % at 11.2 µM; PathHunter beta-arrestin GPR151 cells, luminescence; hit rate 1% among 650,000; in the data active means activation above about 4.9%;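 further: 0% = median of compound wells and 100% = cells with positive control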
# FBW7 act – activators of human E3 ligase FBW7; normalized activity (activation), % at 26.1 µM; AlphaScreen FBW7–phospho-cyclin E peptide binding, activator screen; Q969H0; AID 1259310; hit rate 0.13% among 650,000; in the data active means normalized activity above about 1.9%;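 further: purified mutant Fbw7 with reduced substrate affinity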
# TEAD-YAP block – TEAD-YAP interaction inhibition; hit rate 1.4% among 640,000; AID 1259422; inhibition, % at 9.12 µM; HEK-TIYL cells, TEAD-Gal4/YAP UAS-luciferase luminescence; in the data active means inhibition above about 32%;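 further: 0% = median of test compound wells and 100% = reference inhibitor wells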
# MITF primary – inhibitors of human MITF; O75030; AlphaScreen MITF homodimerization, bead proximity signal; inhibition, % at 2.6 µM; hit rate 0.91% among 650,000; in the data active means inhibition above about 50%;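 further: 0% = vehicle wells with protein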
# * = called active by the depositor. Compounds with a hit are over-represented: about 3.4% of the library has one in this group of screens.
SMILES,GPR151 activ,FBW7 act,TEAD-YAP block,MITF primary
CCN(CC)C(=O)Nc1ccc2nc(-c3ccco3)c(-c3ccco3)nc2c1,0,-1,-1,73*
CC(N)(Cc1ccc(O)c(O)c1)C(=O)O (configuration not stated),1,0,0,56*
O=C(Nc1nc2ccccc2[nH]1)c1ccc(F)cc1,-8,0,43*,7
Cc1ccc(C(=O)N2CCN(Cc3ccc4c(c3)OCO4)CC2)cc1,0,0,3,8
Cc1ccc(NC(=O)CSc2ccc3ccccc3n2)c(C)c1,-1,0,76*,-3
COc1ccc(C(=O)Nc2cc(C(N)=O)ccc2OC)cc1,0,0,1,-9
Cc1cc(NC(=O)CSc2nc(Nc3ccc4c(c3)OCO4)c3ccccc3n2)n[nH]1,1,0,50*,9
CC1=C(C(=O)OCc2ccc3c(c2)OCO3)C(c2ccc(Cl)cc2)NC(=O)N1 (configuration not stated),0,0,77*,11
CCN(CC)S(=O)(=O)c1cc(C(=O)Nc2ccc(Br)cc2)ccc1Br,0,0,-20,15
c1cncc(CNc2ncnc3nc(Nc4ccc5ncccc5c4)[nH]c23)c1,-2,0,38*,-3
CCCCc1ccc(C(=O)Nc2cnc3ccccc3c2)cc1,-2,0,40*,6
COc1cccc(-c2nc(COC(=O)c3[nH]c(C)c(C(C)=O)c3C)cs2)c1,1,0,44*,10
CC(=O)Nc1ccc(Nc2nc(Nc3cccc(N(C)C)c3)nc3c2ncn3C2CCCCC2)cc1,-1,0,-4,3
COc1ccccc1CCC(=O)Nc1ccc2c(c1)CN(Cc1nccs1)CC2,1,0,18,-19
CC1Cc2cc(-c3cc(CC(=O)NCc4cccnc4)no3)ccc2O1 (configuration not stated),0,0,34*,6
O=c1nc2s/c(=C\c3ccco3)c(=O)n2nc1Cc1ccc(F)cc1,0,-2,2,70*
CCOC(=O)CSc1ccc(C(=O)OCC)cc1[N+](=O)[O-],-2,0,9,3
O=C1/C(=C\C=C/c2ccc([N+](=O)[O-])o2)C(C(F)(F)F)=NN1c1ccccc1[N+](=O)[O-],1,1,15,90*
Cc1ccc(OC(=O)c2ccccc2Cl)c(-n2nc3ccccc3n2)c1,-1,7.6*,-20,0
O=C(NC1CC1)c1ccc(-c2nc(NCc3cccc(C(F)(F)F)c3)c3ncn(-c4ccsc4)c3n2)cc1,1,0,8,6
O=C(NC1CC1)c1ccc2cncc(-c3cc4ccccc4o3)c2n1,-1,0,50*,2
CN(C)CCOC(=O)c1ccc2c(c1)OCO2,0,0,0,10
Cc1cnc(Nc2nc3ccccc3n2C)nc1NCc1ccccc1,0,1,42*,10
Cc1cc(C)c2nc(/N=C/c3cc([N+](=O)[O-])cc([N+](=O)[O-])c3O)sc2c1,0,0,-10,-9
O=C(O)CC1S/C(=N/N=C/c2ccccc2OC(=O)c2ccc(Cl)cc2)NC1=O (configuration not stated),-2,0,4,16
SMILES,GPR151 activ,FBW7 act,TEAD-YAP block,MITF primary
Cc1cc2oc(C(=O)Nc3cccnc3)c(C)c2cc1C,0,0,-29,7
Cc1ccc2ncnc(NCCc3ccccc3)c2c1,1,0,50*,11
O=C(COc1ccc(Cl)cc1Cl)Nc1cccc(-c2cn3c(n2)SCC3)c1,0,0,69*,8
OC(CNCC1CCCO1)COc1ccc(OCC(O)CNCC2CCCO2)cc1 (configuration not stated),1,0,2,9
COc1ccccc1/C=C/C(=O)Nc1ccc2[nH]ncc2c1,0,0,35*,-5
O=c1/c(=C/c2ccc(I)cc2)sc2nc3ccccc3n12,0,1,-8,0
O=C(N/N=C/c1ccccc1O)c1ccccn1,-1,0,-55,-39
O=C(Nc1ccc(C(=O)N2CCOCC2)cc1)c1ccc(=O)[nH]c1,1,0,-4,3
COc1ccccc1-c1csc(NC(=O)c2cc([N+](=O)[O-])ccc2Cl)n1,1,0,34*,-3
COCCN(C(=S)Nc1ccc(C)cc1Cl)C1CCN(C(C)=O)CC1,-1,0,6,4
Nc1cccc(-c2nc(N)c3ncn(-c4ccsc4)c3n2)c1,0,0,54*,3
O=C(N/N=C/c1ccc(O)cc1O)c1ccc(I)cc1,3,0,46*,29
Nc1nc(Cl)nc2c1ncn2Cc1ccc(C(F)(F)F)cc1,2,0,-32,-10
Cc1cccc(-n2ncc3c(NC4CCCCC4)ncnc32)c1,2,0,53*,-6
CCSC1=NSC2=NC(=O)/C(=C\c3ccc(Br)o3)C(=N)N12,0,0,8,83*
CC(=O)NCc1ccc(-c2csc(N)n2)cc1,2,0,13,-5
CCOC(=O)C1CCN(Cc2ccccc2[N+](=O)[O-])CC1,2,0,8,17
O=C(Cn1c2ccccc2c(=O)c2ccccc21)Oc1ccc(Br)cc1,0,0,-3,12
CCOc1cc(/C=C2\C(=O)ON=C2c2ccccc2)ccc1OCc1ccccc1,2,0,-7,57*
Cc1oc(C2CC2)cc1C(=O)N1CCC(n2c(C)nc3sc(C)c(C)c3c2=O)CC1,2,0,-18,-7
COc1ccc(N2C(=O)/C(=C/C=C/c3ccco3)C(=O)NC2=S)c(OC)c1,2,-1,9,76*
FC(F)(F)c1ccc(Cn2cnc3c(NC4CC4)nc(Nc4ccccc4)nc32)cc1,-1,0,35*,16
O=C(N/N=C/c1cccc(O)c1)c1n[nH]c2c1CCC2,-6,0,46*,11
O=c1c2c3c(sc2nc2c4ccccc4c(NCC4CCCO4)nn12)CCCC3 (configuration not stated),3,0,-15,1
Cc1ccccc1NC(=O)c1sc(NC(=O)/C=C/c2ccccc2)nc1C,2,0,49*,1
SMILES,GPR151 activ,FBW7 act,TEAD-YAP block,MITF primary
CCOC(=O)c1sc(NC(=O)c2ccc(C(C)(C)C)cc2)c(C(=O)OCC)c1C,-1,0,-5,18
Cc1occc1C(=O)NCc1ccco1,-1,0,-3,41
Cc1ccc(S(=O)(=O)NC(C)C2CC3CCC2C3)c([N+](=O)[O-])c1 (configuration not stated),1,0,15,14
Cc1sc2ncnc(SCc3cc([N+](=O)[O-])cc4c3OCOC4)c2c1C,-1,0,1,3
CC(C)Nc1cc(N2CCOCC2)c2noc3c2c1C(=O)c1ccccc1-3,1,-1,21,56*
COc1cc(/C=N/NC(=O)Cn2c3ccccc3c(=O)c3ccccc32)ccc1O,2,0,53*,13
